Source: PubChem BioAssay (NCI)
About 83,000 compounds went through this panel and 20% of them were active in at least one assay; those are over-represented in the sample as a whole.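 Cells were grown in 96-well plates and exposed to the test compound at a single concentration for 48 hours; results are reported as percent growth, with values below 10 considered active.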 The source made the active and inactive calls.

Test system: NCI/ADR-RES ovarian
Assay: NCI-60 one-dose screen, 48 h (100 = growth as untreated, 0 = no growth, -100 = all killed)
Settings: 10 µM unless noted

Row | Structure (SMILES) | growth
1 | c1c[nH]c(CNC2CCCCC2)c1 | 99.1% (inactive)
2 | COc1ccc2c(c1)CCCN2c1c2ccccc2nc2ccccc12 | 0.746% (active)
3 | CC/C=C/C/C=C/C/C=C/C/C=C/C/C=C/C/C=C/CCC(=O)Nc1ccn([C@@H]2O[C@H](CO)[C@@H](O)C2(F)F)c(=O)n1 | 14.1% (inactive)
4 | Cc1ccc2nc(NC(=O)CSc3nc(-c4ccccc4)c(C#N)c(=O)n3Cc3ccccc3)sc2c1 | 92.2% (inactive)
5 | NNC(=O)c1nc(N)n(-c2ccc(S(N)(=O)=O)cc2)n1 | 100% (inactive)
6 | O=C(CC(SCc1ccccc1)c1ccccc1)c1ccccc1 (stereo not given) | 93.5% (inactive)
7 | COC1=C(OC)C(=O)C(OC)=C(OC)C1=O | 98% (inactive)
8 | COC(=O)CCC1=C(C)C2=NC1=CC1=NC(=CC3=NC(=Cc4[nH]c(/c(=C(/C)O)c4C)=C2)C(C(C)=O)=C3C)C(C)=C1CCC(=O)OC | 103% (inactive)
9 | CC1=CN2C(=O)C3C4=C(CCCC4)SC3N=C2CN1c1c(C)cccc1C (stereo not given) | 99.6% (inactive)
10 | O=C(Nc1cccc(Oc2nnc(Cl)c3ccccc23)c1)Nc1ccc(Cl)c(C(F)(F)F)c1 | -28.2% (active)
11 | CN1CCN(CCCOc2ccc3nc(Nc4ccc(F)c(F)c4)ccc3c2)CC1 | 70.6% (inactive)
12 | COc1ccccc1NC(=O)N/C(N)=N/c1nc2ccccc2s1 | 4.92% (active)
13 | Cc1ccc(Nc2nc(N)nc(CSCC(=O)NN)n2)cc1 | 104% (inactive)
14 | CC1CC(C(C)(C)C)C(=O)C(C(C)(C)C)C1 (stereo not given) | 114% (inactive)
15 | O=C(O)c1ccc2c(c1Cl)C(=O)c1ccccc1C2=O | 97.5% (inactive)
